We go through 14 molecules from PubChem BioAssay (NCI).

Compounds without any hit were thinned out: in the full panel of roughly 83,000, 20% have a hit.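 Testing used 96-well plates and a 48-hour single-concentration exposure. Example: -40 means 40% of the starting cells died.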 Unmarked numbers belong to inactive results. Activity calls are given as the source filed them. How the source made its calls: active means growth percent below 10; inactive means the rest.

Some test systems named below: T-47D breast; BT-549 breast; MDA-MB-435 melanoma; SW-620 colon; MCF7 breast; HCT-116 colon; HCC-2998 colon; KM12 colon.
Assay in all cases: NCI-60 one-dose screen, 48 h (100 = growth as untreated, 0 = no growth, -100 = all killed)
What all share (conditions): 10 µM unless noted

In the case of `CC(=O)c1nn(-c2ccccc2)/c(=N/N=Cc2cn(-c3ccccc3)nc2-c2cc3ccccc3oc2=O)s1`, the growth in the experiment on T-47D breast was 89.1%; with BT-549 breast, 105%; with MDA-MB-435 melanoma, 103%; in the experiment with SW-620 colon, 104%; in the experiment with MCF7 breast, 91.5%; in the experiment with HCT-116 colon, 97.6%. The growth was 108% with HCC-2998 colon and 106% in the experiment on KM12 colon.
For `O=C1N=c2ccccc2=C1c1sc(=S)n(C2CC(=O)N(c3ccc(Cl)cc3)C2=O)c1O` (configuration not stated), the growth with T-47D breast was 97.9%; in the experiment with BT-549 breast, 105%; in the experiment with MDA-MB-435 melanoma it was 102%; in the experiment with SW-620 colon, 99.8%; in the experiment on MCF7 breast, 91.1%; in the experiment on HCT-116 colon it was 96.7%. The growth with HCC-2998 colon is 105%; with KM12 colon it was 100%.
With `O=C1/C(=C/c2cn(-c3ccccc3)nc2-c2ccccc2)SC(=S)N1c1ccccc1`, the growth was 99.1% in the experiment on T-47D breast; 98% in the experiment on BT-549 breast; 98.3% in the experiment with MDA-MB-435 melanoma; 99.8% in the experiment with SW-620 colon; 93.8% in the experiment on MCF7 breast; 102% in the experiment with HCT-116 colon. Moreover, the growth in the experiment on HCC-2998 colon was 96.6%; in the experiment on KM12 colon it was 101%.
For `COC(=O)[C@H]1Cc2c([nH]c3ccccc23)[C@@H](c2cccs2)N1`, the growth in the experiment with T-47D breast is 92.9%; in the experiment on BT-549 breast it was 102%; with MDA-MB-435 melanoma, 100%; with SW-620 colon, 100%; in the experiment with MCF7 breast, 103%; in the experiment with HCT-116 colon, 104%. For the same molecule, the growth is 102% in the experiment on HCC-2998 colon and 100% with KM12 colon.
For the molecule `CCOC(=O)c1ccc(Nc2ncnc3c2cnn3-c2cccc(F)c2)cc1`, the growth in the experiment with T-47D breast is 100%; in the experiment with BT-549 breast it was 100%; in the experiment on MDA-MB-435 melanoma it was 103%; in the experiment on SW-620 colon it was 99.8%; with MCF7 breast, 95%; in the experiment on HCT-116 colon, 99.3%. Moreover, the growth is 104% with HCC-2998 colon and 99.3% in the experiment with KM12 colon.
As for `C=C1CC[C@@H]2[C@](C)(COC(C)=O)[C@H](OC(C)=O)CC[C@@]2(C)[C@@H]1CC(Nc1ccc(S(=O)(=O)Nc2nccs2)cc1)C1=CCOC1=O` (some centres not stated), the growth in the experiment with T-47D breast is 34.6%; in the experiment with BT-549 breast, -23.5% (active); in the experiment with MDA-MB-435 melanoma it was -8.31% (active); in the experiment on SW-620 colon it was -72.7% (active); with MCF7 breast, -21.3% (active); in the experiment on HCT-116 colon, -30.4% (active). Besides, the growth in the experiment on HCC-2998 colon is 54.2%; in the experiment on KM12 colon, -0.895% (active).
`O=C(NNc1ccccc1)c1ncc[nH]1`: the growth in the experiment on T-47D breast was 43.6%; with BT-549 breast, 101%; in the experiment on MDA-MB-435 melanoma it was 24.2%; with SW-620 colon, 60.7%; in the experiment on MCF7 breast, 56.5%; in the experiment on HCT-116 colon, 64.4%. In addition, the growth in the experiment on HCC-2998 colon is 60.6%; in the experiment on KM12 colon, 29.5%.
As for `CN(Cc1ccccc1)c1nc(Cl)c(C2CC(c3ccc4c(c3)OCO4)=NN2c2cc(Cl)cc(Cl)c2)s1` (configuration not stated), the growth with T-47D breast was 86.1%; in the experiment on BT-549 breast, 104%; with MDA-MB-435 melanoma it was 97.2%; with SW-620 colon it was 99.1%; in the experiment on MCF7 breast it was 78.2%; in the experiment with HCT-116 colon, 87%. The growth in the experiment on HCC-2998 colon was 106%; with KM12 colon, 98.5%.
For the molecule `COc1cc(Cl)cc(-c2nn(C(=O)NS(=O)(=O)c3ccc(Cl)cc3)cc2-c2ccncc2)c1`, the growth in the experiment on T-47D breast is 90.8%; with BT-549 breast, 41.2%; in the experiment on MDA-MB-435 melanoma it was 87.5%; in the experiment on SW-620 colon, 114%; in the experiment on MCF7 breast, 102%; with HCT-116 colon, 95.2%. Besides, the growth in the experiment with HCC-2998 colon is 99.3%; in the experiment with KM12 colon, 92.9%.
In the case of `COc1cc(C=O)ccc1Oc1ccc([N+](=O)[O-])cc1[N+](=O)[O-]`, the growth with T-47D breast is 75.2%; in the experiment with BT-549 breast it was 98%; in the experiment with MDA-MB-435 melanoma it was 112%; in the experiment with SW-620 colon it was 91.7%; in the experiment with MCF7 breast, 99.2%; in the experiment with HCT-116 colon, 94.9%. For the same molecule, the growth with HCC-2998 colon was 109%; with KM12 colon, 105%.
As to `COc1ccc(Cl)cc1Nc1nc(C(F)(F)F)ccc1C(=O)N/N=C/c1ccc(N(C)C)cc1`, the growth is 82.7% in the experiment with T-47D breast; 115% in the experiment on BT-549 breast; 121% in the experiment on MDA-MB-435 melanoma; 109% in the experiment with SW-620 colon; 218% in the experiment with MCF7 breast; 80.3% with HCT-116 colon. The growth is 68.3% with HCC-2998 colon and 103% in the experiment with KM12 colon.
With `[2H]C([2H])([2H])Oc1cc(F)ccc1/C=C/C(=O)/C=C(/C=C/c1ccc(F)cc1OC([2H])([2H])[2H])OB(F)F`, the growth in the experiment with T-47D breast is 33.1%; with BT-549 breast, 36.8%; in the experiment on MDA-MB-435 melanoma it was 16.5%; in the experiment on SW-620 colon, 22.3%; in the experiment on MCF7 breast it was 20.1%; in the experiment with HCT-116 colon, -11.1% (active). The results for the growth in the experiment with HCC-2998 colon and with KM12 colon were 56% and 61.6%, respectively.
Turning to `COc1ccc2nc3cc(Cl)ccc3c(NCCCNCCC(C)O)c2c1` (configuration not stated), the growth with T-47D breast was 4.09% (active); in the experiment with BT-549 breast it was -1.95% (active); in the experiment with MDA-MB-435 melanoma, -86.3% (active); in the experiment with SW-620 colon, -22.2% (active); with MCF7 breast, -0.546% (active); with HCT-116 colon, -49.9% (active). The figures for the growth with HCC-2998 colon and in the experiment with KM12 colon were -60.9% (active) and -20% (active), respectively.
On to `COc1ccc(/C=C2\COc3ccc(O)c(O)c3C2=O)c(OC)c1OC`, for which the growth in the experiment on T-47D breast was 12.1%; in the experiment with BT-549 breast, 46.9%; with MDA-MB-435 melanoma, 8.59% (active); in the experiment on SW-620 colon it was 9.64% (active); in the experiment with MCF7 breast, 14.8%; in the experiment with HCT-116 colon, 14.6%. The growth with HCC-2998 colon was 65.6%; with KM12 colon, 33.5%.
